In the library only some 5.4% were active in any assay of this set; here they are far more common.
beta cell repl: inducers of beta-cell replication in MIN6 cells | proliferation, % at 10 µM | 0.29% of 330,000 active | AID 2380 | MIN6 cells proliferation, ATPlite luminescence, 48 h; cells starved in 0.2% serum; 100% = growth in 10% serum;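 active = compounds whose signal lies at least 3.5 SD above the mean of all wells on their plate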;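 also: 0% = DMSO-treated cells in low-serum medium and 100% = 10% serum control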
SMARCA2 act: activators of SMARCA2 function. activation, % at 9.1 µM. 1% of 370,000 active. MG213 cells, MMTV-luciferase reporter, dexamethasone, overnight; in the data active = activation above about 7.8%;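 also: 0% = vehicle wells and 100% = reference activator wells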
Exocytosis inh: blocks lytic granule exocytosis; TALL-104 LAMP-1 surface exposure, flow cytometry; cells stimulated with thapsigargin and PMA; inhibition, % at 10 µM; 0.66% of 360,000 active; AID 651702;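 active = inhibition above about 55%, limit read from the data; inconclusive = no clear call, values can overlap the other calls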
JMJD2C inh: human JMJD2C demethylase inhibition; Q9H3R0; GST-JMJD2C(1-420) H3K9me3 demethylation, DELFIA europium; inhibition, % at 2.35 µM; 0.069% of 330,000 active;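 active = more than half of a compound's replicate wells show inhibition beyond 50%, single wells judged on their own value; inconclusive = some, but no more than half, of replicates pass 50% inhibition; inactive = no replicate passes 50% inhibition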;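 also: signal counts dimethyl H3K9 product captured on neutravidin plate; 0% = median of DMSO wells and 100% = 0.3 times that DMSO median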
ALR H2O2 inh: inhibitors of human sulfhydryl oxidase ALR | inhibition, % (test concentration not listed) | AID 485317 | 3.8% of 290,000 active | purified ALR, DTT oxidation, H2O2 HRP-luminol luminescence;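 active = mean replicate inhibition above about 79%, with every replicate also reaching it, limit read from the data; inconclusive = only one of the two criteria met; inactive = mean below limit and not every replicate reaching it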
Target sequence (P55789 whole entry, looked up): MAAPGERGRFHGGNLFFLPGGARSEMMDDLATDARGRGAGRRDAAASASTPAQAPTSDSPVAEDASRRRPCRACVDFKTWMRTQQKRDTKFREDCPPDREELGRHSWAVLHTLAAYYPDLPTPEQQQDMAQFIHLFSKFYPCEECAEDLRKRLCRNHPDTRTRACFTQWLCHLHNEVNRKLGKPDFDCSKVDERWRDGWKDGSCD
PfM18AAP inh-1: PfM18AAP enzyme inhibition. recombinant PfM18AAP, H-Glu-NHMec fluorogenic cleavage. inhibition, % at 7.35 µM. 1.2% of 290,000 active. AID 1822;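 active = inhibition above the campaign mean inhibition over all tested compounds plus 3 SD, cut at about 28% in these data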;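 also: 0% = plate median of test compound wells and 100% = 2 mM ZnCl2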
PfM18AAP inh-2: confirmation of Plasmodium falciparum M18 aspartyl aminopeptidase inhibitors. recombinant PfM18AAP, H-Glu-NHMec fluorogenic cleavage. shares compounds with PfM18AAP inh-1. inhibition, % at 7.35 µM. 28% of 2,400 active;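 active = mean inhibition over replicate wells above the hit cutoff set for the earlier primary screen, cut at about 29% in these data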;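 also: 0% = median of test compound wells and 100% = 2 mM ZnCl2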
CTSL1 confirm: Cathepsin L (human) inhibition, confirmation | inhibition, % at 5.96 µM | 2,400 tested, under 10 active | shares compounds with PfM18AAP inh-1 | purified cathepsin L1, Z-Leu-Arg-MCA fluorescence | AID 2178;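 active = average inhibition across replicates above the hit cutoff set in the earlier primary screen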;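 also: 0% = median of test compound wells and 100% = Z-Phe-Ala-diazomethylketone 1 µM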
Target sequence (P07711 whole entry, looked up): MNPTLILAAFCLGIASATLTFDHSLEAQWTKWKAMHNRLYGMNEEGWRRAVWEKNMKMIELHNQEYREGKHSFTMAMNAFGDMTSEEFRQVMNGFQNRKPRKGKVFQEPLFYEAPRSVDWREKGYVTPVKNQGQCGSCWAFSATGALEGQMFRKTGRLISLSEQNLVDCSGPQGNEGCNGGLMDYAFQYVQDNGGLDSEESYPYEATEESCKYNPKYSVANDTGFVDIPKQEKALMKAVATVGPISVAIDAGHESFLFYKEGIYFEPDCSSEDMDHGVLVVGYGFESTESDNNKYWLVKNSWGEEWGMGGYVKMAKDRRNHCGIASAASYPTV
* marks the source's active call; other numbers are inactive results; u = inconclusive; x = no result given.

SMILES | beta cell repl | SMARCA2 act | Exocytosis inh | JMJD2C inh | ALR H2O2 inh | PfM18AAP inh-1 | PfM18AAP inh-2 | CTSL1 confirm
COc1ccc(-c2cn[nH]c2-c2ccc(O)cc2O)cc1OC | -1.9 | -1.5 | -4.9 | 6.4 | 74.2 | 20.5 | x | x
CCn1c(/C=N/n2cnnc2)nc2ccccc21 | -3.9 | -3.3 | 5.1 | -7.9 | -3.4 | 47.6* | -42.0 | -5.3
COc1ccc(C(CC(=O)N2CCOCC2)c2c(OC)cc(OC)c3ccc(=O)oc23)cc1 (configuration not stated) | 1.0 | 0.0 | -0.4 | 0.9 | x | x | x | x
CC(C)C[C@H]1CN(CCCC[C@H]2CNC(=O)C(=O)N2CCc2ccc(O)cc2)C(=O)C(=O)N1Cc1ccccc1 | x | -0.5 | -3.9 | x | x | x | x | x
COC(=O)C1=C(C)N(Cc2ccccc2C(F)(F)F)C(=NCc2ccc(C(F)(F)F)cc2)NC1c1ccc(Cl)cc1 (configuration not stated) | x | -2.5 | x | x | x | x | x | x
O=[N+]([O-])c1ccc(N/N=C/c2cccc(O)c2O)c(S(=O)(=O)N2CCOCC2)c1 | -5.5 | -6.2 | 2.0 | -12.8 | -30.6 | 41.8* | 38.2* | 0.3
O=C(O)C1CCN(C(=O)CCN2C(=O)S/C(=C\c3ccccc3)C2=O)CC1 | 1.1 | 1.0 | -1.2 | -6.4 | 16.0 | 37.0* | -44.9 | 7.8
CCn1c(SCC(=O)c2ccc(O)c(O)c2)nnc1-c1ccccc1OC | -3.0 | -0.1 | 0.7 | -0.9 | 98.8* | 42.0* | 23.0 | 1.8
CC(C)(C)Cc1nnc(NC(=O)CSc2ccccc2)s1 | -4.1 | -0.8 | 10.9 | 4.3 | -2.8 | 39.6* | 20.5 | 2.3
COC(=O)C1=C(C)NC(C)=C(C(=O)OC)C1c1ccc(NC(C)=O)cc1 | -4.5 | -0.1 | 13.3 | -20.4 | -5.6 | 1.3 | x | x
Nc1ccc(N2CCN(c3ccc(Cl)c(Cl)c3)CC2)cc1 | -3.4 | -2.9 | 3.2 | 9.2 | 58.3 | 0.1 | x | x
Cc1ccc2nc(-c3ccc(NC(=O)CSc4nnc(Cc5cccs5)n4C)cc3)sc2c1 | x | -1.9 | x | x | x | x | x | x
CC(=O)c1ccc(NC(=O)Nc2cccc(Cl)c2)cc1 | -3.4 | -0.8 | -0.2 | 2.0 | -3.4 | 2.4 | x | x
C[C@@H]1CCN(C2CC2)S(=O)(=O)c2c(cccc2N2CCC[C@H]2C)O1 | x | -3.5 | x | x | x | x | x | x
O=C(/C=C/c1ccccc1)Nc1ncn[nH]1 | 0.8 | x | 0.4 | -4.7 | 1.8 | 44.6* | 47.5* | -2.0
C[C@H](O)[C@@H]1C(=O)N2CCc3c([nH]c4c(-c5ccccc5)cccc34)[C@@H]2C[C@@H]1N(C)C(=S)NCCc1ccccc1 | x | -2.2 | x | x | x | x | x | x
COC(=O)C1=C(C)N(Cc2ccc3c(c2)OCO3)C(=O)C1 | -1.0 | 1.9 | 4.7 | -10.2 | 24.1 | 33.9* | -54.8 | 2.1
O=C(Nn1cnnc1)C(Sc1ccccc1)c1ccccc1 (configuration not stated) | 0.9 | -0.1 | 0.4 | -0.6 | -10.9 | 48.2* | 34.1* | -2.5
CC(C)N(C(N)=NC(=O)OCc1ccccc1)C(C)C | x | -3.0 | x | x | x | x | x | x
CCn1c2ccccc2c2cc(C=NNC(=O)c3ccoc3C)ccc21 | x | 0.1 | x | x | x | x | x | x
Cc1ccc(/C=N/NC(=O)c2ccccc2OCc2ccc(F)cc2)o1 | -0.2 | 2.0 | -6.2 | -26.4 | x | 14.5 | x | x
CCOC(=O)CSC1=C(C#N)C(c2ccc(C)s2)CC(=O)N1 (configuration not stated) | 1.8 | -3.5 | -2.6 | -2.7 | -12.1 | 1.1 | x | x
CC(C)(C)OC(=O)NCc1ccccc1/C=C/S(=O)(=O)NCc1ccc(F)cc1 | x | -2.5 | x | x | x | x | x | x
COc1ccc(C(=O)OCC(=O)c2c(N)n(C)c(=O)n(C)c2=O)cc1OC | 0.3 | 0.4 | -2.8 | -7.9 | -16.7 | -4.8 | x | x
CCN(CCCNC(=O)C1CCC(=O)N1Cc1ccccc1Cl)c1cccc(C)c1 (configuration not stated) | -1.5 | -0.9 | -4.2 | -2.3 | 98.9* | 36.8* | -22.6 | -0.7
SMILES | beta cell repl | SMARCA2 act | Exocytosis inh | JMJD2C inh | ALR H2O2 inh | PfM18AAP inh-1 | PfM18AAP inh-2 | CTSL1 confirm
CC1(C)CC(=O)C(C(C2=C(O)CC(C)(C)CC2=O)c2cccs2)C(=O)C1 (configuration not stated) | 0.0 | x | -2.0 | -3.1 | x | 7.9 | x | x
O=[N+]([O-])c1ccc(N/N=C/c2ccc(O)c(O)c2O)c(S(=O)(=O)N2CCOCC2)c1 | -4.6 | -0.2 | 3.4 | 14.2 | x | 36.9* | -29.2 | -7.0
Cc1ccc(S(=O)(=O)Nc2ccc(O)c3cccnc23)cc1 | 0.0 | -6.3 | 1.9 | -12.8 | 94.8* | 48.6* | 30.1* | -11.1
CNC(=O)C(Sc1ccccc1)c1ccccc1 (configuration not stated) | -2.2 | 2.7 | -0.5 | 1.2 | -0.8 | -0.8 | x | x
O=c1[nH]cnc2[nH]ncc12 | -2.3 | -1.7 | 1.5 | -0.2 | -8.2 | 48.9* | 9.5 | -6.3
COc1ccc(C(CC(=O)O)NC(=O)Cc2ccccc2)cc1OC (configuration not stated) | 2.4 | -1.6 | 16.1 | -10.9 | -0.7 | 1.3 | x | x
N#CCC(=O)NN=C1CCCCCCCCCCC1 | -4.1 | -0.3 | 1.8 | -1.2 | 9.7 | 53.7* | -21.8 | 2.0
COc1cccc(/C=C2\SC(=O)N(CCC(=O)NCCCn3ccnc3)C2=O)c1 | 1.3 | 1.8 | 0.9 | -7.7 | 11.2 | -0.7 | x | x
N#C/C(=C\c1coc2ccc(O)cc2c1=O)C(=O)Nc1nc2ccccc2s1 | -4.0 | 0.4 | 1.3 | -0.2 | 6.8 | 50.8* | -15.4 | -2.8
Cc1ccc(-n2c(SC/C=C/c3ccccc3)nnc2-c2cccs2)cc1 | x | -5.9 | x | x | x | x | x | x
O=C(Nn1cnnc1)C(c1ccccc1)c1ccccc1 | -2.1 | 0.7 | -0.4 | 1.3 | x | 42.8* | 20.5 | -8.6
CCOc1cc(C(=O)NC(=S)Nn2cnnc2)cc(OCC)c1OCC | -0.4 | -0.6 | 0.4 | 1.9 | 34.0 | 75.3* | 75.3* | -2.4
Cc1ccc(S(=O)(=O)Nc2ccc(O)c3ncccc23)cc1 | -6.3 | -0.1 | 1.0 | -3.0 | 87.8* | 39.5* | 7.1 | -1.3
COc1cc(C(=S)N2CCN(c3ccccc3Cl)CC2)cc(O)c1O | -7.2 | -3.5 | -3.5 | -25.9 | 98.6* | 54.3* | 45.1* | -1.1
COc1ccc(Cl)cc1S(=O)(=O)N1CCN(C(=O)CSc2nc3ccccc3nc2N2CCCC2)CC1 | x | -2.1 | x | x | x | x | x | x
O=C1c2ccccc2C(=O)N1/N=C/c1ccc(O)c(O)c1O | x | x | -3.3 | 0.0 | x | 65.5* | 39.5* | 1.9
O=C1C[C@H](C(=O)Nc2ccc(Cl)cc2)[C@@H](c2ccccc2)O1 | x | -2.5 | x | x | x | x | x | x
O=c1oc2ccccc2cc1-c1nnc(NCc2ccco2)s1 | -1.8 | 7.1 | -4.9 | -4.0 | 8.7 | 38.1* | -37.6 | 3.9
CC(C)[C@@H](C)/C=C/[C@@H](C)[C@H]1CC[C@@H]2[C@]1(C)CCC1[C@]23C=C[C@]2(C[C@@H](O)CC[C@]12C)N(C(=O)Cc1ccccc1)O3 (some centres not stated) | x | 3.8 | x | x | x | x | x | x
Cc1ccc(F)c(S(=O)(=O)NC(=O)C2(C)CCN2C(=O)CC(c2ccccc2)c2ccccc2)c1 (configuration not stated) | x | -0.5 | 18.0 | x | x | x | x | x
